Hit rate of the full screen: of about 69,000 compounds, about 420 (0.61%) showed an effect of 50% or more. The sample holds strong results, similar compounds and a random draw of the others, so the mix is not that of the screen.

The experiment deals with T1, Histidine--tRNA ligase (Leishmania infantum) (UniProt A4I591).
T1 sequence (whole entry): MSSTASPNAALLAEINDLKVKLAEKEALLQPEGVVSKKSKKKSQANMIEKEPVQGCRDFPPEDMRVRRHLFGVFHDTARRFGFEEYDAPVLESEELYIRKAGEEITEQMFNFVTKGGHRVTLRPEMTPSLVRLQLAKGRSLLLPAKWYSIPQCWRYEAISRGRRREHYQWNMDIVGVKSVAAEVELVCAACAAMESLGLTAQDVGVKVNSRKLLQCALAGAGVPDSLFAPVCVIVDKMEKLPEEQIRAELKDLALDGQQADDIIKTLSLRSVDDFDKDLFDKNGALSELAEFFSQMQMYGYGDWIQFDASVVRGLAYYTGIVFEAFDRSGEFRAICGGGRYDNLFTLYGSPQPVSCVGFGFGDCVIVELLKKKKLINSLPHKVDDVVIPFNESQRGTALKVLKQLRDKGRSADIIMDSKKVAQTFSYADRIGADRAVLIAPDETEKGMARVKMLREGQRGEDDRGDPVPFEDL
As to the kind of experiment: Leishmania infantum Histidine tRNA synthetase (LdHisRS). The experiment is classed as functional. On the set-up: scale not given: in the data most compounds retested in dose-response had high values. The note with it: 30 µM.
For `O=C([C@@H]1CC[C@@H]2[C@@H](CCN2CCOCc2ccccc2)O1)N1CCCC1`, the Percent Effect was 16%.
On to `Cc1nc(CN2C(=O)CC[C@@H]3[C@H]2CCN3C2CCOCC2)cs1`, for which the Percent Effect was 9.57%.
In the case of `O=C(O)c1ccccc1C1CCN(C2CCN(c3ccccc3)CC2)C1` (stereo not drawn) it was 22.7%.
For the compound `Cn1nc2c(cc1=O)CN(Cc1ccc(-n3cccn3)cc1)CC2`, the Percent Effect worked out at 33.3%.
Turning to `c1cnc(N2CCN(C3CCC[C@@H]4CN(CC5CC5)C[C@H]34)CC2)nc1` (stereo partly drawn), the Percent Effect came out at 2.86%.
On to `O=C(O)CN1CCC(F)(F)C2(CCN(c3ccccc3)C2)C1` (stereo not drawn), for which the Percent Effect amounted to 53.9%.
For `c1cc(CN2CC[C@H]3O[C@@H](COCC4CCOCC4)CC[C@H]32)ccn1`, the Percent Effect amounted to 22%.
On to `CCC1CN(CC(=O)NCCN2CCCC2)c2ccccc2S1` (stereo not drawn), for which the Percent Effect is 31.5%.
Regarding `CN(Cc1ccco1)[C@@H]1CN(Cc2cccs2)C[C@@H]2CCCO[C@@H]21`, the Percent Effect was 5.46%.
In the case of `Cn1nc2c(cc1=O)CN(Cc1nc(N)c3ccccc3n1)CC2`, the Percent Effect is 43.5%.
With `COC[C@@H]1CC[C@H]2[C@H](CCN2S(=O)(=O)c2ccc(C)cc2)O1`, the Percent Effect was 2.65%.
Regarding `O=C(Cc1ccccc1)N1CC[C@@H]2CNS(=O)(=O)[C@@H]2CC1`, the Percent Effect came out at 28.1%.
`Cc1ncc(C(=O)N2CC[C@@]3(O)CCN(C(=O)N(C)C)C[C@H]3C2)cn1`: the Percent Effect was 10.6%.
For `CCCC(=O)N1CC[C@@H]2[C@H](CC1)N(Cc1cccnc1)CCS2(=O)=O`, the Percent Effect came out at 17.3%.
Regarding `CC(C)[C@H](NS(C)(=O)=O)C(=O)NCc1cc(-c2ccco2)nn1C`, the Percent Effect is 8.57%.
For the compound `COc1ccc(CN2CCCC2)cc1Oc1ccc2c(c1)CC(CN)O2` (stereo not drawn), the Percent Effect worked out at 25.8%.
In the case of `O=C1[C@H]2CN(S(=O)(=O)C3CC3)C[C@H]2CN1Cc1cccnc1`, the Percent Effect is 2.74%.
In the case of `CCOc1ccc(Cl)cc1CNCCCn1ccnc1` it was 9.71%; in that of `CS(=O)(=O)N1C[C@H]2CCC[C@@]2(COc2ccccn2)C1`, 10.3%; in that of `CCOc1ccc(C(=O)N(CCOC)Cc2c(C)nn(CC)c2C)o1`, 63.3%.
On to `CC(C)c1cc(N2CCC(N)CC2)n2nccc2n1`, for which the Percent Effect came out at 22.9%.
With `C[C@]12CCCCN(C(=O)c3ccccn3)[C@H]1CCCC(=O)N2`, the Percent Effect is 7.37%.
`CC1CCN(c2ncc3c(n2)CN(c2ccc(F)cc2)C3=O)CC1`: the Percent Effect came out at 12.4%.
As to `FC1(F)CCN(Cc2cccnc2)CC12CCN(c1ccccc1)C2` (stereo not drawn), the Percent Effect was determined as 57.3%.
For `Cc1ccc(CN2CC[C@@H]3OCCN(S(C)(=O)=O)[C@H]3CC2)s1`, the Percent Effect was determined as 7.55%.
As to `Cc1cccc(N(CCC(N)=O)C(=O)c2cnccn2)c1`, the Percent Effect came out at 5%.
Turning to `Cc1nn(CCC#N)c(C)c1[C@@H]1C=C[C@@H](NCc2cccc(Cl)c2)C1`, the Percent Effect turned out to be 50%.
Under `c1ccc2c(c1)N(CC1CCOC1)CC21CCN(c2cnccn2)CC1` (stereo not drawn) stands 39.1%; under `O=C(c1ccco1)N1CC[C@@H]2O[C@@H](COCCN3CCCC3)CC[C@@H]21`, 4.59%.
Turning to `CC(C)c1ccccc1NC(=O)N1C[C@@H]2CC[C@H](C1)N(C)C2=O`, the Percent Effect came out at 11.8%.
In the case of `Cc1cccc(CN2C(=O)CC[C@@H]3[C@H]2CCN3Cc2cccnc2)n1` it was 29.4%; in that of `c1coc(CN2C[C@H](OCC3CCOCC3)[C@H]3COC[C@H]32)c1`, 9.02%; in that of `CCc1ccc(NC(=O)N2C[C@H]3CC[C@@]4(N=C(C)N(C)C4=O)[C@H]3C2)cc1`, 24.7%.
Turning to `CCc1ncc2c(n1)CN(Cc1nc(-c3ccccn3)no1)CC2`, the Percent Effect was 22.7%.
Consider `CCc1ccc(C(=O)O)cc1S(=O)(=O)Nc1ccc(=O)n(C)c1`, for which the Percent Effect is 21.4%.
In the case of `O=C1CC(c2cccnc2)c2c(c(C(=O)O)cn2-c2ccccc2F)N1` (stereo not drawn) it was 20.6%.
Under `COc1cc(-n2cc(CCO)cn2)ccc1NC(C)=O` stands 31.6%.
In the case of `CCN1C[C@H]2C3(CCN(S(=O)(=O)CC)CC3)CC[C@@]2(C(=O)N(C)C)C1` it was 7.69%; in that of `O=C1N(c2cccc(F)c2)Cc2nc(=O)n(Cc3ccccc3Cl)n21`, 12%.
For `COCCN1CCN(Cc2ccc(C(C)=O)cc2)[C@H]2CS(=O)(=O)C[C@H]21`, the Percent Effect is 22.2%.
For `NC(=O)c1cnc2n1CCN(C(=O)c1ccc(Cn3cccc3)cc1)C2`, the Percent Effect was 63.2%.
In the case of `Cc1nc(C(=O)N2CCN(S(C)(=O)=O)[C@@H]3CS(=O)(=O)C[C@@H]32)cs1`, the Percent Effect is 18.7%.
With `C[C@@H]1C(=O)NC[C@H]2CN(Cc3ccc4c(c3)OCO4)C[C@H]21`, the Percent Effect stood at 15.6%.
As for `Cc1ccc(Cl)cc1NC(=O)Cn1cc(C(=O)O)ccc1=O`, the Percent Effect came out at 6.67%.
Turning to `NC(=O)c1ccccc1-n1cc(-c2cccc(C(=O)O)c2)cn1`, the Percent Effect worked out at 52.6%.
In the case of `O=C(NCC1CC1)[C@@H]1CCO[C@@H]2CCN(CCc3ccccc3)C[C@H]21`, the Percent Effect was 13.7%.
In the case of `Cc1ccoc1C(=O)N1CC[C@@H]2O[C@@H](C)C[C@H]2C1` it was 12.3%; in that of `COc1ccccc1-c1ccccc1CC1(C(=O)O)CCNCC1`, 2.84%.
Consider `Cc1nnsc1CN1C[C@@H]2CC[C@H](C1)N(Cc1ccccc1)C2`, for which the Percent Effect was 8.33%.
For `CN(C)CCN1C[C@@H]2CN(c3ccccc3)C[C@@H]2C1=O`, the Percent Effect was 6.36%.
Regarding `Cc1nnc2n1CCN(C(=O)c1ccc(Cn3cccc3)cc1)C2`, the Percent Effect is 51.7%.
On to `Cn1nccc1C(=O)N1C[C@@H]2CC[C@H](Oc3cccc(F)c3)[C@@H]2C1`, for which the Percent Effect was 18%.
Regarding `Cc1nnc(N2CCc3cnc(C(C)C)nc3C2)c(C#N)c1C`, the Percent Effect was determined as 46.7%.

For the origin of these results see ChEMBL document CHEMBL3988442, “University of Dundee, Small-Polar-MMV Screening Library” (2021).
